The record followed here is PubChem BioAssay (EPA / NIEHS).

Molecules are shown by their SMILES. Activity calls are given as the source filed them. The calls were made as follows: active = hit-call score of the fitted dose curve at least 0.9, where 1 is the maximum; inactive = score below 0.9.

Chain of Hepatocyte nuclear factor 3-beta (Homo sapiens) (Q9Y261 whole entry, looked up): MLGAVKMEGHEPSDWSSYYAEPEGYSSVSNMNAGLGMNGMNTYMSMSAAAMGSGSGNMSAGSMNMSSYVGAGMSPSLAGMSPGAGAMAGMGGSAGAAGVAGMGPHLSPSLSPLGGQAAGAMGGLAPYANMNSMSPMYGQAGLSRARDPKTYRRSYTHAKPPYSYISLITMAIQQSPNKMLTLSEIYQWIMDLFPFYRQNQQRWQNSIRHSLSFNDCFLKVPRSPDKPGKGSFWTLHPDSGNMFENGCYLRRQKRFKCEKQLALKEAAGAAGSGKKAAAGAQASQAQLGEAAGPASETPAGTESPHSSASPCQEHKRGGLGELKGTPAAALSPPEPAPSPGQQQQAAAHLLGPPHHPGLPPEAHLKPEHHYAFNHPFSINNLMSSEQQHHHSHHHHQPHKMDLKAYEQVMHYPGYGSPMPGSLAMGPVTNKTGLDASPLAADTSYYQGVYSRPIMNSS

System in the first test: not listed separately
Description: ATG_M_19_CIS: Attagene CIS-FACTORIAL HepG2 Assay for M19 Transcription Factor (Internal Marker) (AID 2282939). As to conditions: HepG2 Attagene CIS-FACTORIAL M19 internal marker reporter; actives raise or lower the signal. In outline: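 Internal marker readout, fitted in both directions against DMSO, from HepG2 cells carrying transfected cis-element reporter constructs; RT-PCR and capillary electrophoresis of reporter mRNA after 24 h exposure.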
`Cc1ccc(N=C=O)cc1N=C=O`: the compound was classed as inactive.

Consider `[As]#[In]`, for which the compound was classed as inactive.

For `CN(C)C(=O)Nc1ccc(Cl)cc1`, the compound was called inactive.

As for `Nc1ccc(N=Nc2ccccc2)cc1`, the call was inactive.

Turning to `C=CCc1ccc2c(c1)OCO2`, the call was inactive.

As for `CC(C)(C)C(O)(CCc1ccc(Cl)cc1)Cn1cncn1` (configuration not stated), the compound was called inactive.

Take `CCC12COCN1COC2`: the compound was classed as inactive.

Regarding `N#CC(Br)(Br)C(N)=O`, the outcome was inactive.

Take `O=C(N[C@H](c1ccccc1)[C@@H]1CN2CCC1CC2)c1c(Cl)ccc(C(F)(F)F)c1Cl`: the result was inactive.

In the case of `CN(C)c1ccc(C(=O)c2ccc(N(C)C)cc2)cc1`, the outcome was inactive.

As for `O=C(Oc1ccc(Br)cc1)N1CCN2CCC1CC2`, the outcome was inactive.

Consider `Cc1cc(N=Nc2ccccc2C)ccc1N`, for which the outcome was inactive.

`OCCCl`: the result was inactive.

As for `Clc1ccc(C(c2ccc(Cl)cc2)C(Cl)(Cl)Cl)cc1`, the call was inactive.

On to `OCCOCCO`, for which the result was inactive.

For the compound `ClCCOCCCl`, the call was inactive.

As for `Cc1cccc(N)c1N`, the compound was called inactive.

System in another test: not listed separately
Description: ATG_ERE_CIS: Attagene CIS-FACTORIAL HepG2 Assay for Estrogen Response Element (ERE) (AID 2282940). To be noted: HepG2 ERE cis-reporter, Attagene RNA transcript; actives raise or lower the signal. In outline:
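After 24 h compound treatment, RNA from transfected HepG2 cells was reverse-transcribed, reporter cDNA PCR-amplified, FAM-labelled, HpaI-cut and resolved by capillary electrophoresis. ERE-driven cis reporter transcripts reflect endogenous factors; gain or loss scored against DMSO.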
Turning to `Nc1ccc(N=Nc2ccccc2)cc1`, the AC50 was 27 µM (active).

For the compound `CCC12COCN1COC2`, the call was inactive.

In the case of `O=C(Oc1ccc(Br)cc1)N1CCN2CCC1CC2`, the compound was called inactive.

With `CC(C)COC(=O)c1ccccc1C(=O)OCC(C)C`, the half-maximal activity concentration (AC50) was 39.6 µM (active).

Take `O=[N+]([O-])C(Br)(CO)CO`: the result was inactive.

With `OCCOCCO`, the outcome was inactive.

System in the next test: not listed separately
Put plainly: ATG_Ets_CIS: Attagene CIS-FACTORIAL HepG2 Assay for human Erythroblast Transformation Specific (ETS) (AID 2282941). As to conditions: HepG2 ETS cis-reporter transcription, actives raise or lower the signal. In outline:
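RT-PCR/capillary electrophoresis fluorescence read-out of reporter mRNA; HepG2 transient multi-reporter transfection; 24 h compound exposure; gain or loss of signal fitted bidirectionally relative to DMSO.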
As for `Cc1ccc(N=C=O)cc1N=C=O`, the compound was classed as inactive.

On to `[As]#[In]`, for which the call was inactive.

`CCCCCCCCOC(=O)c1ccc(C(=O)OCCCCCCCC)c(C(=O)OCCCCCCCC)c1`: the call was inactive.

For the compound `CCOC(=O)[C@]1(c2ccccc2)Oc2ccccc2[C@@H]1N`, the result was inactive.

Consider `CN(C)C(=O)Nc1ccc(Cl)cc1`, for which the compound was called inactive.

As to `Nc1ccc(N=Nc2ccccc2)cc1`, the call was inactive.

With `O=P(OCCCl)(OCCCl)OCCCl`, the outcome was inactive.

As to `C=CCc1ccc2c(c1)OCO2`, the compound was called inactive.

On to `CC(C)(C)C(O)(CCc1ccc(Cl)cc1)Cn1cncn1` (configuration not stated), for which the result was inactive.

Turning to `CCC12COCN1COC2`, the compound was called inactive.

Take `N#CC(Br)(Br)C(N)=O`: the compound was classed as inactive.

Turning to `COC(=O)c1ccccc1N`, the compound was classed as inactive.

For the compound `O=C(N[C@H](c1ccccc1)[C@@H]1CN2CCC1CC2)c1c(Cl)ccc(C(F)(F)F)c1Cl`, the result was inactive.

For `CN(C)c1ccc(C(=O)c2ccc(N(C)C)cc2)cc1`, the call was inactive.

Take `O=C(Oc1ccc(Br)cc1)N1CCN2CCC1CC2`: the compound was classed as inactive.

On to `Cc1cc(N=Nc2ccccc2C)ccc1N`, for which the compound was called inactive.

Turning to `OCCCl`, the compound was classed as inactive.

For the compound `CC(C)COC(=O)c1ccccc1C(=O)OCC(C)C`, the compound was called inactive.

`Clc1ccc(C(c2ccc(Cl)cc2)C(Cl)(Cl)Cl)cc1`: the compound was called inactive.

Turning to `Clc1ccc(Cl)c(Cl)c1`, the call was inactive.

`O=[N+]([O-])C(Br)(CO)CO`: the outcome was inactive.

As for `OCCOCCO`, the compound was classed as inactive.

In the case of `Nc1ccc(Cc2ccc(N)cc2)cc1`, the call was inactive.

On to `Nc1cc(Cl)cc(C(=O)O)c1Cl`, for which the result was inactive.

Turning to `C1=Cc2cccc3cccc1c23`, the compound was classed as inactive.

Turning to `ClCCOCCCl`, the compound was called inactive.

For the compound `Cc1cccc(N)c1N`, the AC50 is 77.1 µM (active).

Turning to `CC(C)(O)c1cnn2c(-c3ccc(F)c(-c4c(F)cccc4C#N)c3)cnc2n1`, the outcome was inactive.

A further test concerns the target Hepatocyte nuclear factor 3-beta (Homo sapiens) (UniProt Q9Y261). Description: ATG_FoxA2_CIS: Attagene CIS-FACTORIAL HepG2 Assay for human Forkhead box A2 (FOXA2) (AID 2282942). As to conditions: HepG2 cis-reporter transcription factor activity, 24 h; actives raise or lower the signal. The gist of the method: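 Endogenous transcription factor activity is captured via cis-element-driven reporter transcripts in transfected HepG2. Total RNA taken at 24 h post-dosing; labelled RT-PCR products resolved by capillary electrophoresis. Gain or loss fitted versus DMSO.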
In the case of `Cc1ccc(N=C=O)cc1N=C=O`, the compound was called inactive.

With `[As]#[In]`, the result was inactive.

With `CCCCCCCCOC(=O)c1ccc(C(=O)OCCCCCCCC)c(C(=O)OCCCCCCCC)c1`, the outcome was inactive.

`CCOC(=O)[C@]1(c2ccccc2)Oc2ccccc2[C@@H]1N`: the outcome was inactive.

For the compound `CN(C)C(=O)Nc1ccc(Cl)cc1`, the call was inactive.

Turning to `Nc1ccc(N=Nc2ccccc2)cc1`, the outcome was inactive.

As for `O=P(OCCCl)(OCCCl)OCCCl`, the result was inactive.

For the compound `C=CCc1ccc2c(c1)OCO2`, the compound was called inactive.

In the case of `CC(C)(C)C(O)(CCc1ccc(Cl)cc1)Cn1cncn1` (configuration not stated), the compound was classed as inactive.

Consider `CCC12COCN1COC2`, for which the compound was classed as inactive.

On to `N#CC(Br)(Br)C(N)=O`, for which the result was inactive.

`COC(=O)c1ccccc1N`: the compound was classed as inactive.

For the compound `O=C(N[C@H](c1ccccc1)[C@@H]1CN2CCC1CC2)c1c(Cl)ccc(C(F)(F)F)c1Cl`, the outcome was inactive.

`CN(C)c1ccc(C(=O)c2ccc(N(C)C)cc2)cc1`: the compound was classed as inactive.

With `O=C(Oc1ccc(Br)cc1)N1CCN2CCC1CC2`, the compound was called inactive.

Consider `Cc1cc(N=Nc2ccccc2C)ccc1N`, for which the AC50 is 15.7 µM (active).

Turning to `OCCCl`, the result was inactive.

Consider `CC(C)COC(=O)c1ccccc1C(=O)OCC(C)C`, for which the compound was called inactive.

For `Clc1ccc(C(c2ccc(Cl)cc2)C(Cl)(Cl)Cl)cc1`, the call was inactive.

Take `Clc1ccc(Cl)c(Cl)c1`: the compound was classed as inactive.

On to `O=[N+]([O-])C(Br)(CO)CO`, for which the compound was classed as inactive.

For the compound `OCCOCCO`, the compound was called inactive.

As for `Nc1ccc(Cc2ccc(N)cc2)cc1`, the outcome was inactive.

As to `Nc1cc(Cl)cc(C(=O)O)c1Cl`, the compound was called inactive.

For `C1=Cc2cccc3cccc1c23`, the compound was called inactive.

Turning to `ClCCOCCCl`, the compound was classed as inactive.

On to `Cc1cccc(N)c1N`, for which the compound was classed as inactive.

For `CC(C)(O)c1cnn2c(-c3ccc(F)c(-c4c(F)cccc4C#N)c3)cnc2n1`, the outcome was inactive.

System in a further test: not listed separately
Description: ATG_FoxO_CIS: Attagene CIS-FACTORIAL HepG2 Assay for human Forkhead box O (FoxO) (AID 2282943). To be noted: HepG2 Attagene cis-reporter, FoxO element, mRNA; actives raise or lower the signal. In outline:
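HepG2, transient MRTU transfection (cis element, endogenous TFs). Dose 24 h. TriZol RNA → oligo(dT) RT → PCR → 6-FAM primer extension → HpaI cut → CE. Gain/loss vs DMSO.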
On to `Cc1ccc(N=C=O)cc1N=C=O`, for which the result was inactive.

Regarding `[As]#[In]`, the compound was classed as inactive.

Turning to `CCCCCCCCOC(=O)c1ccc(C(=O)OCCCCCCCC)c(C(=O)OCCCCCCCC)c1`, the result was inactive.

Take `CCOC(=O)[C@]1(c2ccccc2)Oc2ccccc2[C@@H]1N`: the AC50 is 49.5 µM (active).

`CN(C)C(=O)Nc1ccc(Cl)cc1`: the outcome was inactive.

Regarding `Nc1ccc(N=Nc2ccccc2)cc1`, the result was inactive.

For `O=P(OCCCl)(OCCCl)OCCCl`, the call was inactive.

Turning to `C=CCc1ccc2c(c1)OCO2`, the result was inactive.

For the compound `CC(C)(C)C(O)(CCc1ccc(Cl)cc1)Cn1cncn1` (configuration not stated), the call was inactive.

As for `CCC12COCN1COC2`, the outcome was inactive.

With `N#CC(Br)(Br)C(N)=O`, the compound was classed as inactive.

As to `COC(=O)c1ccccc1N`, the compound was classed as inactive.

With `O=C(N[C@H](c1ccccc1)[C@@H]1CN2CCC1CC2)c1c(Cl)ccc(C(F)(F)F)c1Cl`, the call was inactive.

In the case of `CN(C)c1ccc(C(=O)c2ccc(N(C)C)cc2)cc1`, the compound was classed as inactive.

As for `O=C(Oc1ccc(Br)cc1)N1CCN2CCC1CC2`, the compound was called inactive.

`Cc1cc(N=Nc2ccccc2C)ccc1N`: the outcome was inactive.

With `OCCCl`, the outcome was inactive.

Regarding `CC(C)COC(=O)c1ccccc1C(=O)OCC(C)C`, the outcome was inactive.

Turning to `Clc1ccc(C(c2ccc(Cl)cc2)C(Cl)(Cl)Cl)cc1`, the compound was called inactive.

With `Clc1ccc(Cl)c(Cl)c1`, the compound was classed as inactive.

`O=[N+]([O-])C(Br)(CO)CO`: the compound was classed as inactive.

With `OCCOCCO`, the outcome was inactive.

`Nc1ccc(Cc2ccc(N)cc2)cc1`: the compound was called inactive.

On to `Nc1cc(Cl)cc(C(=O)O)c1Cl`, for which the result was inactive.

As to `C1=Cc2cccc3cccc1c23`, the compound was called inactive.

On to `ClCCOCCCl`, for which the outcome was inactive.

Regarding `Cc1cccc(N)c1N`, the call was inactive.

In the case of `CC(C)(O)c1cnn2c(-c3ccc(F)c(-c4c(F)cccc4C#N)c3)cnc2n1`, the compound was classed as inactive.
